Assay results taken from ChEMBL document CHEMBL1961873, “Compounds: GSK PKIS; Assays: Nanosyn kinase panel” (2012).

How the values were obtained:
[1] = system: Tyrosine-protein kinase ABL1 (Homo sapiens), P00519 [T315I]; conditions: at 1 µM
[2] = system: Tyrosine-protein kinase ABL1 (Homo sapiens), P00519 [Y253F]; conditions: at 0.1 µM
[3] = system: Tyrosine-protein kinase ABL1 (Homo sapiens), P00519 [Y253F]; conditions: at 1 µM
[4] = molecular target: Tyrosine-protein kinase ABL1 (Homo sapiens) (UniProt P00519); conditions: at 0.1 µM
[5] = molecular target: Tyrosine-protein kinase ABL1 (Homo sapiens) (UniProt P00519); conditions: at 1 µM
[6] = molecular target: ALK tyrosine kinase receptor (Homo sapiens) (UniProt Q9UM73); conditions: at 0.1 µM
[7] = molecular target: ALK tyrosine kinase receptor (Homo sapiens) (UniProt Q9UM73); conditions: at 1 µM
[8] = molecular target: Tyrosine-protein kinase ABL2 (Homo sapiens) (UniProt P42684); conditions: at 0.1 µM
[9] = molecular target: Tyrosine-protein kinase ABL2 (Homo sapiens) (UniProt P42684); conditions: at 1 µM
[10] = molecular target: Tyrosine-protein kinase receptor UFO (Homo sapiens) (UniProt P30530); conditions: at 0.1 µM
[11] = molecular target: Tyrosine-protein kinase receptor UFO (Homo sapiens) (UniProt P30530); conditions: at 1 µM
[12] = molecular target: Tyrosine-protein kinase Blk (Homo sapiens) (UniProt P51451); conditions: at 0.1 µM
[13] = molecular target: Tyrosine-protein kinase Blk (Homo sapiens) (UniProt P51451); conditions: at 1 µM
[14] = molecular target: T1, Cytoplasmic tyrosine-protein kinase BMX (Homo sapiens) (UniProt P51813); conditions: at 0.1 µM
T1 sequence (whole entry): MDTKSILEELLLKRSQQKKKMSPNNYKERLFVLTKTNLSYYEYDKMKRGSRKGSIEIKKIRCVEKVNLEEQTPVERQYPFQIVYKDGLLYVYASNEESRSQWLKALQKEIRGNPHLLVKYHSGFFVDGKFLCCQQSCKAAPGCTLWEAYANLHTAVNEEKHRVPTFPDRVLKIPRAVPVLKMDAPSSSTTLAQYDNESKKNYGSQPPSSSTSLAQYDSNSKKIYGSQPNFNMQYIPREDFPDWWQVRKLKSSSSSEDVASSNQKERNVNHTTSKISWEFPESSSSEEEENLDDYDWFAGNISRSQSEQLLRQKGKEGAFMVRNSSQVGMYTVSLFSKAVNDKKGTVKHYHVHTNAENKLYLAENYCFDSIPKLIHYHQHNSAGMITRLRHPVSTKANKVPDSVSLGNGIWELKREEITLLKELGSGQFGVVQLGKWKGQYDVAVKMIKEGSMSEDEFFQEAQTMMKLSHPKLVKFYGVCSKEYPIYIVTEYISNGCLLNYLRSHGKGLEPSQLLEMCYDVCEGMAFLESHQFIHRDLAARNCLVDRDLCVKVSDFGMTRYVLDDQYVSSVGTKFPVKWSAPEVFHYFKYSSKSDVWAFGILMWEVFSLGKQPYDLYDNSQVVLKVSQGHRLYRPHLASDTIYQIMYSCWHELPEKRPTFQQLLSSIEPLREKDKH

[15] = molecular target: T1, Cytoplasmic tyrosine-protein kinase BMX (Homo sapiens); conditions: at 1 µM
[16] = molecular target: Protein-tyrosine kinase 6 (Homo sapiens) (UniProt Q13882); conditions: at 0.1 µM
[17] = molecular target: Protein-tyrosine kinase 6 (Homo sapiens) (UniProt Q13882); conditions: at 1 µM
[18] = molecular target: Tyrosine-protein kinase BTK (Homo sapiens) (UniProt Q06187); conditions: at 0.1 µM
[19] = molecular target: Tyrosine-protein kinase BTK (Homo sapiens) (UniProt Q06187); conditions: at 1 µM
[20] = molecular target: Tyrosine-protein kinase CSK (Homo sapiens) (UniProt P41240); conditions: at 0.1 µM;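 note: value given is the averaged percent inhibition of CSK kinase activity, from the GSK PKIS kinase inhibitor set screening panel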
Tyrosine-protein kinase CSK (Homo sapiens), sequence (P41240 2-450 limits assumed): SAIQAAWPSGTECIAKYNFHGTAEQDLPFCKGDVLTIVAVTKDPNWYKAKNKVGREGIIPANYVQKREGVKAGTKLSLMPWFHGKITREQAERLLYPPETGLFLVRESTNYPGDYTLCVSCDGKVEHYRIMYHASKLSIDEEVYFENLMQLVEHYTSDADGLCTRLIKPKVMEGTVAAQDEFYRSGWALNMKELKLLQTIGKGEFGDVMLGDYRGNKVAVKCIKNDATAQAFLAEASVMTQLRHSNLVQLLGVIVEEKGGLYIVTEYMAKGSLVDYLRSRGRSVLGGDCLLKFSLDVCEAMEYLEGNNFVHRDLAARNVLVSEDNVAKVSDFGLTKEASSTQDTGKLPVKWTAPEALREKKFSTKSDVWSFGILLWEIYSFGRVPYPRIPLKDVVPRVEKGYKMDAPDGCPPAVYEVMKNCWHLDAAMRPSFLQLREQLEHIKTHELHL

ALK tyrosine kinase receptor (Homo sapiens), sequence (Q9UM73 19-1620 limits assumed): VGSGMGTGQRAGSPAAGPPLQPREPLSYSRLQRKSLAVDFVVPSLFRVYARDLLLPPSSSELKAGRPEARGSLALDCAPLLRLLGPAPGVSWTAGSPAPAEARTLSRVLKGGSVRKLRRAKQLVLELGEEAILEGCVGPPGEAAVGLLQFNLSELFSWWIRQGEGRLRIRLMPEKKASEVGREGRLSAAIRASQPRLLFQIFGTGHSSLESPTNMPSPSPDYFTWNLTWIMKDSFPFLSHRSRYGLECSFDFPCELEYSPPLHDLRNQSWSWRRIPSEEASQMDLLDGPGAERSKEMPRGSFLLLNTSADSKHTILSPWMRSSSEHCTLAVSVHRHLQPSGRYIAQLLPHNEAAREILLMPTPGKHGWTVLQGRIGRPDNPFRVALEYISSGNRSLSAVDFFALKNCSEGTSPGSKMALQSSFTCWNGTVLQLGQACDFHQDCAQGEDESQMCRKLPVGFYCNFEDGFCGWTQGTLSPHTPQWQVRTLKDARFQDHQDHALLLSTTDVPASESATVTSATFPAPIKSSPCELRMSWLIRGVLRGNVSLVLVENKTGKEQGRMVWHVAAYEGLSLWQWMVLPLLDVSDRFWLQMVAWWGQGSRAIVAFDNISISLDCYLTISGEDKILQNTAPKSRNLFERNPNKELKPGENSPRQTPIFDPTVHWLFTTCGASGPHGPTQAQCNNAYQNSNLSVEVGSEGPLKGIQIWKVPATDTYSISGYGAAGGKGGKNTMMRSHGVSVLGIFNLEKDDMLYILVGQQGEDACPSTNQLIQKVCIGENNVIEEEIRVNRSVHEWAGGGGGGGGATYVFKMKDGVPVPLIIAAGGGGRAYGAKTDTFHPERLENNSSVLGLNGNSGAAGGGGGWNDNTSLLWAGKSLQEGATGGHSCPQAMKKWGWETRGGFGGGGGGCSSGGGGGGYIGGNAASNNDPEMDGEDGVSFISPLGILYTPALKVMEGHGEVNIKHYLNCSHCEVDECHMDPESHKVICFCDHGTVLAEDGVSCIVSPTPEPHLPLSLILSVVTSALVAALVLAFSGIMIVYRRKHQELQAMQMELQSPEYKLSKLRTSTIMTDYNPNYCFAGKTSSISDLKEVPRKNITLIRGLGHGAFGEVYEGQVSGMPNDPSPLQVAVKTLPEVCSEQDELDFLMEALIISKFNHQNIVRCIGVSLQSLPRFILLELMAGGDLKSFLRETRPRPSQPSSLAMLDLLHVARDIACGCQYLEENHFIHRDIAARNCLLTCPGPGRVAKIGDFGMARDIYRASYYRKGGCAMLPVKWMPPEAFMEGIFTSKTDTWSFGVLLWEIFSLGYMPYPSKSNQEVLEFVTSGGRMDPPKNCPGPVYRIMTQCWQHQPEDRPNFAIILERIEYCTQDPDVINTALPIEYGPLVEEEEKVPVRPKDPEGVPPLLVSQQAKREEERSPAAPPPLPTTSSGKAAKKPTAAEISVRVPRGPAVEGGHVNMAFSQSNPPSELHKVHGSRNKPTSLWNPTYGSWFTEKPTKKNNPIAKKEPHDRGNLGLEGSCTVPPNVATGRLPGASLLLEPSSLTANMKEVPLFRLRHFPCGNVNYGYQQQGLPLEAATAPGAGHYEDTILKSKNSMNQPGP
Tyrosine-protein kinase ABL2 (Homo sapiens), sequence (P42684 whole entry): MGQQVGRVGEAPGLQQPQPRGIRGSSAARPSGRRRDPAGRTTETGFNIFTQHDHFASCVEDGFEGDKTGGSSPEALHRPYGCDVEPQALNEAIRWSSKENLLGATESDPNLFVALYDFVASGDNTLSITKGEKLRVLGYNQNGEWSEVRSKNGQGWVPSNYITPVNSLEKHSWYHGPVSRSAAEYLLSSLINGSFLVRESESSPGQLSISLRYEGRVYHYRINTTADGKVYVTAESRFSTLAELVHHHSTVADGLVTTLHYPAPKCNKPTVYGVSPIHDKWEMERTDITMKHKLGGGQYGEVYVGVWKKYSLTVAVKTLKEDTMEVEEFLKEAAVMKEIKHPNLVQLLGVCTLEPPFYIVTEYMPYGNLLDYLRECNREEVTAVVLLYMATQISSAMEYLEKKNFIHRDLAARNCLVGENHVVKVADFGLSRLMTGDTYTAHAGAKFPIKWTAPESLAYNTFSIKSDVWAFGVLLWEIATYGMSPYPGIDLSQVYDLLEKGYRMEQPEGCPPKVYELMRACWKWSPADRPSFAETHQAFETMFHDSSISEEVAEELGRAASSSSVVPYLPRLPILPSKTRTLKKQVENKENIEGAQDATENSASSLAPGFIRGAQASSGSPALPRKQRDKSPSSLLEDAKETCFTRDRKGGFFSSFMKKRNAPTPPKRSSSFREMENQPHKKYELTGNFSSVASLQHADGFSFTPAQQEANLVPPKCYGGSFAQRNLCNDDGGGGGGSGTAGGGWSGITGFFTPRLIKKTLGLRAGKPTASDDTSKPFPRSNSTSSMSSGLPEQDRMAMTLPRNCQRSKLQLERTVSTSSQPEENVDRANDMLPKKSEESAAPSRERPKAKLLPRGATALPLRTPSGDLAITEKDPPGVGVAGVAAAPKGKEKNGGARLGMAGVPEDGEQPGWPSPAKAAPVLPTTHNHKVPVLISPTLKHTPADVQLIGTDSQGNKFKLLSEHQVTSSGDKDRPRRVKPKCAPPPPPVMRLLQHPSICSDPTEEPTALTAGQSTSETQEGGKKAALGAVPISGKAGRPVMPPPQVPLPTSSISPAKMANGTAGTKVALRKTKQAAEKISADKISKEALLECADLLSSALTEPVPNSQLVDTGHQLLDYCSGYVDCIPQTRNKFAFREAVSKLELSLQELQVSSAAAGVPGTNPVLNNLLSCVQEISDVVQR
Tyrosine-protein kinase BTK (Homo sapiens), sequence (Q06187 whole entry): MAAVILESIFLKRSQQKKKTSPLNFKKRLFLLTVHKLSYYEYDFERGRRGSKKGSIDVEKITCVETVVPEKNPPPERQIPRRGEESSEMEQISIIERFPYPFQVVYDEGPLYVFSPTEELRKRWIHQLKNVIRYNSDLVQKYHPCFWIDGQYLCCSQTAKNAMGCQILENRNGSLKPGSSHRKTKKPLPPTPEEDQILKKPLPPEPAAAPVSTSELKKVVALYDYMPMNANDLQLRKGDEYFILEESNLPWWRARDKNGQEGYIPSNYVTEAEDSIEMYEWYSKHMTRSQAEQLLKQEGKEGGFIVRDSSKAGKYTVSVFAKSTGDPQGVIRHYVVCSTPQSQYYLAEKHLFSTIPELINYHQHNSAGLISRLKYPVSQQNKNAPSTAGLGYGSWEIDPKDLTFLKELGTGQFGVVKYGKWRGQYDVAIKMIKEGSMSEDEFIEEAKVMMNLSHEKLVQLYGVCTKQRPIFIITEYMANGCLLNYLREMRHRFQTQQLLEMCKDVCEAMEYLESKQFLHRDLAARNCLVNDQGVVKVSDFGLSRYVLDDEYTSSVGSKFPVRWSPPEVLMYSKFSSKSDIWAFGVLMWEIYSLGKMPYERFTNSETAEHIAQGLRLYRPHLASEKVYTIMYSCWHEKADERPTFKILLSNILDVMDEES
Tyrosine-protein kinase receptor UFO (Homo sapiens), sequence (P30530 whole entry): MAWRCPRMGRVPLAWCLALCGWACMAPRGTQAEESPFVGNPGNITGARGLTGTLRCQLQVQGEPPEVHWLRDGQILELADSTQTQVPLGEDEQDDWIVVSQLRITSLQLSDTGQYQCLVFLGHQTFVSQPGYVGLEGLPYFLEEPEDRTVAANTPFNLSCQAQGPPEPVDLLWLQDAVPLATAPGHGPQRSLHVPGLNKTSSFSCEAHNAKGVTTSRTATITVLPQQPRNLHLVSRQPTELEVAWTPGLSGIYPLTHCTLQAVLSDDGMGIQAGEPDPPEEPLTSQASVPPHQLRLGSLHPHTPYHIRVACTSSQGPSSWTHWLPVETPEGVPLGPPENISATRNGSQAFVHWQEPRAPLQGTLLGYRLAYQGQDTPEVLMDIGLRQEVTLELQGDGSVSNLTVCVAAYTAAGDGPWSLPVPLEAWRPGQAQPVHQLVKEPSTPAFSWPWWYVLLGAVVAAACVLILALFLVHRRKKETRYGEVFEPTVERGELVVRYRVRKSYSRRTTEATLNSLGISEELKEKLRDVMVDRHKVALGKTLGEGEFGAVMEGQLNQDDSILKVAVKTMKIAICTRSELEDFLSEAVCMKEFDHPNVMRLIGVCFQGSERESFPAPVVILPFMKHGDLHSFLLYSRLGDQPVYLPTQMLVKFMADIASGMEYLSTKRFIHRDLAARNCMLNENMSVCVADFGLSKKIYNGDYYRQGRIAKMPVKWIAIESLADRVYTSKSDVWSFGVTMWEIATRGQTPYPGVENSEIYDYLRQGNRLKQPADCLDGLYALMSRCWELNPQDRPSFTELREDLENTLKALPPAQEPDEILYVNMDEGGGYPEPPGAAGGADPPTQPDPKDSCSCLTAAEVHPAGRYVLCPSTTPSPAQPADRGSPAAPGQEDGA

SMILES	inhibition [1]	inhibition [2]	inhibition [3]	inhibition [4]	inhibition [5]	inhibition [6]	inhibition [7]	inhibition [8]	inhibition [9]	inhibition [10]	inhibition [11]	inhibition [12]	inhibition [13]	inhibition [14]	inhibition [15]	inhibition [16]	inhibition [17]	inhibition [18]	inhibition [19]	inhibition [20]
Cc1ccc(NC(=O)c2ccoc2)cc1-c1ccc(C(=O)NCC2CC2)cc1	1.92%	1.38%	-0.92%	1.09%	1.49%	1.85%	4.11%	2.28%	2.36%	-3.64%	-2.93%	1.47%	3.07%	3.34%	1.66%	0.58%	4.58%	0.36%	0.35%	1.61%
O=C1NC(=O)C(c2cccc(Cl)c2)=C1Nc1ccc(Cl)c(C(=O)O)c1	4.06%	1.35%	3.2%	3.49%	5.5%	1.24%	3.05%	3.74%	-0.4%	-4.48%	-3.02%	2.33%	0.47%	8.42%	2.62%	3.64%	5.12%	-0.87%	0.33%	1.29%
COC(=O)Nc1nc2ccc(Sc3ccc(NC(=O)Nc4cc(C(F)(F)F)ccc4F)cc3)cc2[nH]1	72.3%	3.61%	31.3%	3.45%	33%	1.12%	2.57%	11.8%	58.9%	1.61%	10.9%	0.49%	2.36%	3.33%	-0.17%	1.16%	1.4%	2.12%	2.1%	1.7%
O=C(Nc1n[nH]c2cc(-c3ccccc3)ccc12)C1CC1	82.8%	22.3%	68%	13.5%	63.8%	3.37%	4.86%	6.15%	31.2%	-8.55%	-6.73%	1.88%	6.79%	4.11%	4.88%	2.71%	6.62%	1.13%	2.12%	2.97%
CCS(=O)(=O)c1ccc(OC)c(Nc2ncc(-c3cccc(-c4ccccc4F)c3)o2)c1	18%	60.6%	91.4%	13.7%	77.8%	1.79%	4.33%	7.9%	65.1%	0.9%	2.28%	8.74%	55.5%	-4.54%	9.3%	1.06%	10.8%	-0.93%	3.93%	0.57%
COc1ccc2cc(-c3c(-c4ccncc4)nc(-c4ccc(S(C)(=O)=O)cc4C)n3C)ccc2c1	42.6%	4.62%	18%	2.92%	13.5%	2.91%	6.27%	2.97%	11.7%	-5.68%	-4.46%	3.03%	7.1%	5.32%	3.88%	29%	85%	-2.49%	0.28%	3.76%
NS(=O)(=O)c1ccc(N/N=C2\C(=O)Nc3ccc(C(=O)NCCCn4ccnc4)cc32)cc1	14.2%	5.66%	15.5%	2.77%	13.3%	3.7%	11.1%	4.28%	9.85%	-2.66%	3.27%	2.75%	12.2%	10.2%	8.26%	4.87%	6.65%	-1.04%	0.06%	2.76%
Fc1ccc(-c2c(-c3ccncc3)nc3n2CCS3)cc1	3.81%	2.69%	5.48%	-1.32%	2.3%	-2.59%	-1.88%	-2.22%	2.07%	-4.74%	-2.08%	-2.78%	-0.74%	1.44%	0.74%	4.76%	4.76%	-5.15%	-4.99%	3.65%
Fc1ccc(-c2ncn(C3CCNCC3)c2-c2ccnc(Oc3ccc4c(c3)OCO4)n2)cc1	3.48%	4.71%	4.75%	5.17%	9.1%	4.91%	6.26%	5.06%	9%	-7.21%	-5.79%	4.26%	5.32%	5.5%	5.87%	4.19%	5.5%	-0.46%	0.77%	3.85%
COc1cccc(/C=N/Nc2ncnc3c2cnn3-c2cccc(OC)c2)c1	10.4%	11.1%	49.7%	6.38%	27.4%	1.22%	2.63%	2.78%	15.2%	-6.24%	-4.88%	1.56%	4.98%	2.16%	5.64%	2.5%	5.61%	-0.27%	-1.35%	2.79%
C/C(Nc1ccc(S(N)(=O)=O)cc1)=C1/C(=O)Nc2ccccc21	12.2%	-0.47%	12.8%	1.79%	11.7%	-1.33%	14.2%	-0.23%	10.1%	0.11%	10.5%	-0.72%	12%	-4.07%	-0.17%	-2.78%	-1.43%	-2.32%	-1.09%	-5.47%
O=C1Nc2ccc(I)cc2C1=Cc1cc(Br)c(O)c(Br)c1	2.95%	1.68%	5.83%	5.59%	6.33%	3.04%	4.7%	4.07%	6.48%	-5.83%	-7.49%	1.48%	3.74%	2.64%	7.27%	3.26%	6.68%	-1.22%	-0.86%	-2.19%
CN(c1ccc(NC(=O)Nc2c(Cl)cccc2Cl)cc1)c1ccnc(Nc2cccc(CS(C)(=O)=O)c2)n1	73.2%	19.4%	56.2%	16.9%	53.1%	1.74%	4.6%	25.1%	55.1%	4.33%	28.6%	37.2%	75%	47.1%	73.5%	10.8%	44%	18.8%	26.5%	10.6%
